DT40 TDP1 no CPT: qHTS for Inhibitors of human tyrosyl-DNA phosphodiesterase 1 (TDP1): qHTS in cells in absence of CPT; DT40 Tdp1-/- hTDP1 cells, no CPT, ATP luminescence, 48 h; 420,000 compounds, 15% hits; Potency, µM (highest dose often 46.2 µM), inactives show top-dose activity change, negative = growth inhibition, usual class: inhibitors; note: potency is the fitted concentration of half-maximal effect; nearly all actives have a fitted effect of over 55% in size
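Readout: luminescence from CellTiter-Glo after 30 min in the dark at RT. Cells: DT40 Tdp1-/- with stable hTDP1, 400/well. Exposure: compounds alone, ≥48 hr, 37 °C.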
DT40 TDP1 CPT: growth inhibition of DT40 Tdp1-/-;hTDP1 cells with camptothecin (screen for TDP1 inhibitors); Potency, µM (series often up to 46.2 µM), inactives show at the top dose activity change, negative = growth inhibition, actives largely listed as inhibitors; chicken DT40 Tdp1-/-;hTDP1 cells + 20 nM CPT, ATP luminescence, 48 h; AID 686979; 420,000 compounds, 12% hits; note: potency is the fitted concentration of half-maximal effect; nearly all actives have a fitted effect of over 55% in size
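Chicken DT40 Tdp1-/- cells complemented with human TDP1, 400 cells/well, exposed to compounds plus 20 nM camptothecin for at least 48 h at 37 C; viability read as ATP content by CellTiter-Glo luminescence.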
IL-1B inflam inh: inhibitors of inflammasome signaling (IL-1 beta secretion); THP-1 LPS/ATP IL-1B secretion, AlphaLISA, 16 h; active compounds read low; activity change, % at 57.5 µM; 360,000 compounds, 4.7% hits; AID 743279; in the data active = activity change below about -50%; inconclusive = mostly about -30% to -49%
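Secreted IL-1B measured by AlphaLISA bead assay after 16 h compound exposure of THP-1 cells; compounds (final up to 57.5 uM) added 1 h before LPS (250 ng/mL) and ATP (1.25 mM) stimulation; lower signal means less secretion.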
HT1080-NT tox: kills 2HG-producing HT-1080-NT fibrosarcoma cells | HT-1080-NT fibrosarcoma viability, CellTiter-Glo ATP luminescence, 48 h | Potency, µM (doses to about 46.1 µM), for the others: at the top dose activity, negative = less viability, most hits filed as cytotoxic | 360,000 compounds, 1.6% hits | AID 686970;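 note: NT is the 2HG producing partner of a matched IDH1 knockdown line; potency is the fitted concentration of half-maximal effect; 0% = DMSO-treated cells and -100% = media-only wells without cells; nearly all actives have a fitted effect of over 55% in size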
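750 cells/well, RPMI + 5% FBS; 2 h settle, compound pin-transfer, 48 h at 37 degrees C. CellTiter-Glo 10 min RT, luminescence. Normalized to DMSO and media-only wells.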
uPA generation: blocks generation of uPA at the cell surface | cell surface uPA generation assay, qHTS | AID 540303 | Potency, µM (doses to about 38.3 µM), for inactives: top-dose activity change, negative = inhibition, actives largely listed as inhibitors | 330,000 compounds, 0.31% hits; active = well fitted inhibition curve with a large enough effect; inconclusive = small, poorly fitted or top-dose-only effect; inactive = no such curve, though single readings can be large or run the other way; tested in mouse RAW 264.7 cells; note: potency is the fitted concentration of half-maximal effect; nearly all actives have a fitted effect of over 55% in size
HT1080 IDH1KD tx: kills HT-1080 cells with IDH1 knockdown | HT-1080 IDH1 knockdown viability, ATP luminescence, 48 h | Potency, µM (highest dose often 46.1 µM), for the others: at the highest dose activity, negative = toxicity, hits mostly cytotoxic | 360,000 compounds, 2% hits;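 note: potency is the fitted concentration of half-maximal effect; 0% = DMSO wells and -100% = cell-free medium wells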
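IDH1KD HT-1080 cells, 750/well, RPMI + 5% FBS; compound pinned after 2 h settling; 48 h, 37 °C; CellTiter-Glo luminescence; % activity normalised to DMSO and no-cell wells; curves fitted, classed by r2 and efficacy.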
* hit, by the source's call; [ ] = dose if it differs, or a comment. The list is not random: actives were taken first. Their share in the collection is about 19%. Unless noted, calls come from the whole dose curve; as a rule, active = well fitted curve in the direction sought with a large enough effect; inconclusive = small, poorly fitted or top-dose-only effect, or another doubt; inactive = no such curve, though single readings can be large; an effect the other way counts as inactive or inconclusive. Unless noted, % is set by controls: 0 for no effect and ±100 for the full control effect.

Screening CN1C[C@@H]2C[C@@H](c3cccn3-c3ccccn3)N3CCC[C@@]23C1=O returned DT40 TDP1 no CPT -6.8%, DT40 TDP1 CPT 4.0%, IL-1B inflam inh 19.0, HT1080-NT tox -8.6%, uPA generation -1.1% and HT1080 IDH1KD tx -1.4%.
`COCCCNC(=O)c1c(NC(=O)c2ccco2)n(Cc2ccccc2)c2nc3ccccc3nc12` gave DT40 TDP1 no CPT 25.9µM*, DT40 TDP1 CPT inconclusive, IL-1B inflam inh -3.2, HT1080-NT tox inconclusive, uPA generation -15.8% and HT1080 IDH1KD tx inconclusive.
Cn1c(O)c(C2=NN(C(=O)CCl)C(c3ccccc3)C2)c(=O)n(C)c1=O (stereo not given) was read as DT40 TDP1 no CPT -27.2%, DT40 TDP1 CPT inconclusive, IL-1B inflam inh 2.5, HT1080-NT tox -7.8%, uPA generation 7.1% and HT1080 IDH1KD tx -12.6%.
For Cc1cccc(C)c1NC(=O)CN1CCCC1=O the results were DT40 TDP1 no CPT -7.7% and DT40 TDP1 CPT -2.1%.
Screening COC(=O)COc1ccc(Cl)cc1Cl returned DT40 TDP1 no CPT 12.3% and DT40 TDP1 CPT 4.7%.
For COc1ccc(NC(=O)c2cn(CCC#N)nc2-c2cccc(Br)c2)cc1 the results were DT40 TDP1 no CPT -28.4%, DT40 TDP1 CPT -12.1%, IL-1B inflam inh -14.4, HT1080-NT tox 2.0%, uPA generation 4.6% and HT1080 IDH1KD tx -3.1%.
O=C1Nc2ccc(Br)cc2C(c2ccccc2)=NC1O (stereo not given) was read as DT40 TDP1 no CPT inconclusive, DT40 TDP1 CPT inconclusive, IL-1B inflam inh 12.5, HT1080-NT tox -0.3%, uPA generation 13.6% and HT1080 IDH1KD tx 1.4%.
`CCc1ccc(N2C(=O)NC(=O)/C(=C\c3cccn3CCOc3ccc(C(C)C)cc3)C2=O)cc1` gave DT40 TDP1 no CPT 16.4µM*, DT40 TDP1 CPT 20.6µM*, IL-1B inflam inh -21.9, HT1080-NT tox 15.3%, uPA generation -13.1% and HT1080 IDH1KD tx 19.9%.
For CC(C)(C)c1ccc(O)cc1 the results were DT40 TDP1 no CPT 1.4% and DT40 TDP1 CPT 3.8%.
`C1=CC(Cc2cncs2)c2ccccc21` (stereo not given) gave DT40 TDP1 no CPT 3.1%, DT40 TDP1 CPT 7.1%, IL-1B inflam inh 22.3, HT1080-NT tox 0.0%, uPA generation 1.3% and HT1080 IDH1KD tx 10.3%.
CCOC(=O)[C@]12Cc3ccccc3[C@H]1N(C(C)C)C(=O)c1ccccc12 was read as DT40 TDP1 no CPT 23.1µM*, DT40 TDP1 CPT inconclusive, IL-1B inflam inh -115.7*, HT1080-NT tox inconclusive and HT1080 IDH1KD tx 20.6µM*.
Screening Cc1ccc(S(=O)(=O)c2nc(-c3ccccc3Cl)oc2N(C)C2CCN(C)CC2)cc1 returned DT40 TDP1 no CPT inconclusive, DT40 TDP1 CPT inconclusive, IL-1B inflam inh 0.0, HT1080-NT tox inconclusive, uPA generation -8.7% and HT1080 IDH1KD tx inconclusive.
`Oc1ccc(Cl)cc1Sc1cc(Cl)ccc1O` gave DT40 TDP1 no CPT 18.4µM*, DT40 TDP1 CPT 18.4µM*, IL-1B inflam inh -100.8*, HT1080-NT tox 20.6µM*, uPA generation 1.5% and HT1080 IDH1KD tx 20.6µM*.
Cc1cc(C=C2C(=O)NC(=S)NC2=O)c(C)n1C1CCCC1 was read as DT40 TDP1 no CPT inconclusive, DT40 TDP1 CPT 14.6µM*, IL-1B inflam inh -52.6*, HT1080-NT tox -22.3%, uPA generation -2.8% and HT1080 IDH1KD tx inconclusive.
Screening ClC1=C(Cl)[C@]2(Cl)[C@@H]3[C@@H]4C[C@@H]([C@H]5O[C@@H]45)[C@@H]3[C@@]1(Cl)C2(Cl)Cl returned DT40 TDP1 no CPT -17.8%[92.5 µM] and DT40 TDP1 CPT 4.3%[92.5 µM].
For O=C1NC(=O)C(=Cc2coc3ccc(O)cc3c2=O)C(=O)N1 the results were DT40 TDP1 no CPT 20.6µM*, DT40 TDP1 CPT 16.4µM*, IL-1B inflam inh -23.1, HT1080-NT tox -9.9%, uPA generation -18.0% and HT1080 IDH1KD tx -23.0%.
COc1cc2c(cc1OC)C1C(=O)c3c(cc4c(c3O)C=CC(C)(C)O4)OC1CO2 (stereo not given) was read as DT40 TDP1 no CPT 0.731µM* and DT40 TDP1 CPT 1.3µM*.
For C#CCOc1cc(C2C3=C(COC3=O)Nc3cc4c(cc32)OCO4)ccc1OC (stereo not given) the results were DT40 TDP1 no CPT -61.1%, DT40 TDP1 CPT 20.6µM*, IL-1B inflam inh 84.7, HT1080-NT tox -3.6%, uPA generation inconclusive and HT1080 IDH1KD tx -2.4%.
For COC(=O)C1=C(C(=O)OC)[C@]2([C@@H]3CC=CCN[C@@H](Cc4ccccc4)C(=O)N3Cc3ccccc3)C=C[C@H]1O2 the results were DT40 TDP1 no CPT 11.6µM*, DT40 TDP1 CPT 18.4µM*, IL-1B inflam inh 9.9, HT1080-NT tox 9.1%, uPA generation 13.4% and HT1080 IDH1KD tx 5.7%.
CCOC(=O)[C@]12Cc3cc(C)ccc3[C@H]1N(C1CCCCC1)C(=O)c1ccccc12 was read as DT40 TDP1 no CPT 2.91µM*, DT40 TDP1 CPT 2.31µM*, IL-1B inflam inh -111.2*, HT1080-NT tox 3.66µM* and HT1080 IDH1KD tx 3.66µM*.
For CC(=O)OC1CCC23C(=O)OC45CCC(C6=CC(=O)OC6)C4(C)CCC2C5CCC3(O)C1 (stereo not given) the results were DT40 TDP1 no CPT 10.3µM* and DT40 TDP1 CPT 11.6µM*.
C[C@]12CCC3C(CC[C@H]4C[C@H](O)CC[C@]34C)[C@@H]1CC[C@@H]2C(=O)CO (stereo not given in full) was read as DT40 TDP1 no CPT -29.6% and DT40 TDP1 CPT -24.4%.
`N#Cc1c(Br)n(C2OC(CO)C(O)C2O)c2ncnc(N)c12` (stereo not given) gave DT40 TDP1 no CPT 1.16µM*, DT40 TDP1 CPT 1.46µM*, IL-1B inflam inh -68.9*, HT1080-NT tox 7.31µM*, uPA generation -7.9% and HT1080 IDH1KD tx 3.26µM*.
CCC(=NCc1cccnc1)c1c(O)n(C2CCCCC2)c(=O)[nH]c1=O was read as DT40 TDP1 no CPT inconclusive, DT40 TDP1 CPT inconclusive, IL-1B inflam inh -11.7, HT1080-NT tox -0.9%, uPA generation -3.3% and HT1080 IDH1KD tx -15.4%.
For Oc1cccc2cccnc12 the results were DT40 TDP1 no CPT 2.59µM* and DT40 TDP1 CPT 3.26µM*.

Source: PubChem (National Center for Advancing Translational Sciences (NCATS))
